Among the data in PubChem BioAssay (Tox21) are Potency values, retold here.

SMILES strings stand for the structures. Activity calls are given as the source filed them. A call without a number means that no potency is given here. The call rests on the fitted dose curve.
Potency means the concentration at half of the fitted maximal effect.

Sequence of Gonadotropin-releasing hormone receptor (Homo sapiens) (P30968 whole entry, looked up): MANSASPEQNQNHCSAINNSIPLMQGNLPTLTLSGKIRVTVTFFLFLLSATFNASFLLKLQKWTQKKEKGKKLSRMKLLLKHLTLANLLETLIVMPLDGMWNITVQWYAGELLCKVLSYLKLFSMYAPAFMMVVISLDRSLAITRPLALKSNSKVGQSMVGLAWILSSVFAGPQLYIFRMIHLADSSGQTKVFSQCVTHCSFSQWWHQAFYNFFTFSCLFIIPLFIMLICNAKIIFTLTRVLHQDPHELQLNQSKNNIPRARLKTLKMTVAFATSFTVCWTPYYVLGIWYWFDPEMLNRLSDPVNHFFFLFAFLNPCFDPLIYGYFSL

This experiment addresses Gonadotropin-releasing hormone receptor (Homo sapiens) (UniProt P30968). Kind of experiment: Human gonadotropin-releasing hormone receptor (GnRHR) small molecule agonists, calcium flux assay in GnRHR-HEK293 cells (AID 1920063). Further: nearly all actives have a fitted effect of over 35% in size. The following applies: calcium flux fluorescence, agonist mode; series mostly up to 57.6 µM. An excerpt: National Center for Advancing Translational Sciences [NCATS]
Division of Preclinical Innovation [DPI]
U.S. Environmental Protection Agency [EPA]
National Institutes of Environmental Health Sciences [NIEHS]
National Toxicology Program [NTP]
U.S. Food and Drug Administration [FDA]
Gonadotropin-releasing hormone receptor (GnRHR) is a G-protein-coupled receptor (GPCR) and acts (through phospholipase C) to increase intracellular inositol trisphosphate and then release intracellular calcium stores. Cell-based GnRHR-Hek293 calcium influx assay is using HEK293 cells that have been genetically engineered to express the human GnRHR, which activity can be measured by calcium signaling. A compound/drug can activate (agonist) GnRHR that can be monitored by levels of intracellular calcium.
GnRHR-HEK293 cells developed by Codex Corp contain human GnRHR reporter gene, which was stably integrated into HEK 293 cells. The compound activation can be detected by fluorescence intensity via calcium flux assay. This cell line has been used to screen the Tox21 10K compound library to identify GnRHR agonists.
GnRHR-Hek293 cells were dispensed at 1500cells/4uL/well in 1536-well black wall/clear bottom plates using a multidrop dispenser. After the assay plates were incubated at a 37 C/5% CO2 incubator for 18 hours, 4 uL of Calcium Dye Solution was added to each well. The plates were incubated at 37 C for 1 hour. For agonist mode, 23 nL of compounds dissolved in DMSO, positive controls or DMSO only was transferred to the assay plate by a pin tool station. The fluorescence intensity in the plates was measured using FDSS 7000EX kinetic plate reader with a filter set of Ex/Em=480/540 for 3 min at 1 sec intervals. Each test compound was measured at 15 concentrations and in triplicates.
For orientation: A change in cytosolic calcium serves as a functional read-out for many receptors and channels.
As for `BrCCCBr`, the Potency result is “inactive”.
The same measure for `COc1ccc(C=O)cc1O`: “inactive”.
Then `CC1(c2ccc(Oc3ccccc3)cc2)OC(=O)N(Nc2ccccc2)C1=O` (stereo not given), with “inactive”; and `Clc1ccc(C2(Cn3cncn3)CC(Br)CO2)c(Cl)c1` (stereo not given), with “inactive”; and `S=C=NCCc1ccccc1`, with “inactive”.
As for `COP(=S)(Oc1cc(Cl)c(Br)cc1Cl)c1ccccc1` (stereo not given), the Potency entry was “inactive”.
Regarding `COC(=O)C1=CCCN(C)C1`, the Potency was 1.07 µM (active).
Then `CCC(=O)C(CCN(C)C)(c1ccccc1)c1ccccc1`, with “inactive”; and `CCCSP(=O)(OCC)SCCC`, with “inactive”; and `C=CC(C)(CCC=C(C)C)OC(=O)c1ccccc1N` (stereo not given), with “inactive”.
The same measure for `CC(C)CC(C)Nc1ccc(Nc2ccccc2)cc1` (stereo not given): “inactive”; for `COc1nn(CSP(=S)(OC)OC)c(=O)s1`: “inactive”.
The same measure for `CN1C(=O)CN=C(c2ccccc2)c2cc([N+](=O)[O-])ccc21`: “inactive”.
As for `OC(c1ccc(Cl)cc1)(c1ccc(Cl)cc1)c1cccnc1`, the Potency result is “inactive”.
Then `O=C(Cl)c1ccccc1F`, with “inactive”.
With `O=C(O)CCCCCCNC1c2ccccc2CCc2ccccc21`, the Potency entry is “inactive”.
Consider `CCN1CCCC1CNC(=O)C(O)(c1ccccc1)c1ccccc1` (stereo not given), for which the Potency result is “inactive”.
Then `Cc1cc(SCc2sc(-c3ccc(C(F)(F)F)c(F)c3)nc2C)ccc1OCC(=O)O`, with “inactive”.
The same measure for `O=[N+]([O-])C(Br)Br`: “inactive”; for `Nc1nc(N)c(N)c(N)n1`: 39.1 µM (active).
Then `CCOC(=O)CBr`, with “inactive”; and `CC(CC(C(N)=O)(c1ccccc1)c1ccccc1)N(C)C` (stereo not given), with “inactive”.
On to `O=C(O)C(Br)CBr` (stereo not given), for which the Potency result is “inactive”.
Then `Cc1ncsc1CCCl`, with “inactive”; and `C=CC(=C)C`, with “inactive”; and `CC(C)(c1ccccc1)c1ccc(O)cc1`, with “inactive”.
For `CCOP(=O)(OCC)Oc1nc(Cl)c(Cl)cc1Cl`, the Potency entry is “inactive”.
The same measure for `CC[C@H]1C[C@H]2[C@@H]3CCC4=CC(=O)CC[C@@H]4[C@H]3CC[C@]2(C)[C@H]1O`: “inactive”; for `COP(=S)(OC)Oc1ccc(S(N)(=O)=O)cc1`: “inactive”; for `Fc1cccc(Cl)c1CCl`: “inactive”.
Then `Nc1ccc(Cc2ccc(N)c(Cl)c2)cc1Cl`, with “inactive”; and `O=C1C[C@@H]2OCC=C3CN4CC[C@]56c7ccccc7N1[C@H]5[C@H]2[C@H]3C[C@H]46`, with “inactive”; and `O=c1ssc(Cl)c1Cl`, with “inactive”.
Then `CCCOc1nn(C(=O)NS(=O)(=O)c2ccccc2C(=O)OC)c(=O)n1C`, with “inactive”.
In the case of `N#CSCc1ccccc1`, the Potency result is “inactive”.
The same measure for `NC1=NC(=O)C(c2ccccc2)O1` (stereo not given): “inactive”; for `OCCBr`: “inactive”.
Take `CCCCOP(=O)(O)OCCCC`: the Potency entry is “inactive”.
Turning to `C[C@]12CC[C@H](O)C[C@H]1CC[C@@H]1[C@@H]2C[C@@H](O)[C@]2(C)[C@@H](C3=CC(=O)OC3)CC[C@]12O`, the Potency result is “inactive”.
Consider `CNC(=O)CSP(=O)(OC)OC`, for which the Potency result is “inactive”.
